# In PubChem BioAssay AID504332 (National Center for Advancing Translational Sciences (NCATS), 2011):
# The campaign covered roughly 350,000 compounds. About 31,000 (8.9%) were called active. Entries that show only a call come without a potency. Another 15% or so got no clear call; they are omitted. Only a selection was taken, and actives are over-represented in it overall. A number with no mark means an inactive call. Calls come from the whole dose curve; as a rule, active = well fitted inhibition curve with a large enough effect; inconclusive = small, poorly fitted or top-dose-only effect; inactive = no such curve, though single readings can be large or run the other way.
# Target: Histone-lysine N-methyltransferase EHMT2 (Homo sapiens) (UniProt Q96KQ7)
# Test: qHTS Assay for Inhibitors of Histone Lysine Methyltransferase G9a; note: nearly all actives have a fitted effect of over 75% in size
# Conditions: G9a H3K9 monomethylation, AlphaScreen, 2 h; series mostly up to 59 µM
# Source text: Methylated lysines, on the N-terminal tails of histone proteins serve as epigenetic markers to recruit factors that can then modify local chromatin structure to lead to functional consequences. G9a and other members of the SUV39 family of the SET domain-containing superfamily of histone lysine methyltransferases (HMT) have been identified to specifically methylate Lys9 of histone H3 (H3K9). G9a catalyzes the mono- and di-methylation of H3K9 in mammalian euchromatic regions, where the resulting H3K9me2 is indicative of transcriptional repression. […] The inhibition of G9a will result in transcriptional activation and work synergistically with DNA methyltransferase and histone deacetylase inhibitors, to kill cancer cells. This qHTS assay for identification of G9a inhibitors is a chemiluminescence based AlphaScreen (PerkinElmer). Methylation of biotinylated-histone peptide is measured through specific antibody-based detection, in conjunction with streptavidin-coated donor and anti-IgG antibody-coated acceptor beads. The method is particularly well suited for detection of inhibitors acting by the desired histone peptide competitive mechanism and is applicable to testing other HMTs. Although AlphaScreen has significant advantages with its utility in a variety of epigenetic target assays, the primary screening data provided in this deposition should be used with caution due to the prevalence of screening artifacts. An AlphaScreen counterscreen is highly recommended to be run against any putative actives to eliminate non specific artifacts. Alternatively, one can use other AlphaScreen assays in PubChem to filter out promiscuous hits. Quinn et al. A chemiluminescence-based method for identification of histone lysine methyltransferase inhibitors. Mol Biosyst 6(5): 782-8. 2010. PMID: 20567762 [2] Baell,Holloway. New substructure filters for removal of pan assay interference compounds (PAINS) from screening libraries and for their exclusion in bioassays. J Med Chem. 53(7):2719-40. 2010. PMID: 20131845 NIH Molecular Libraries Probe Production Network [MLPCN] NIH Chemical Genomics Center [NCGC] Structural Genomics Consortium (SGC) NIH Grant: 5U54 MH084681-02
# To each well of a 1,536w plate, 2ul of HMT enzyme (final 20nM) were added, using a nanoliter dispenser. The G9a- and GLP-inhibitor BIX-01294 (CID: 25150857) are used as an intraplate control, with a 16-point titration in duplicate. A Kalypsys pin-tool transferred 23nl of library compound solution in DMSO to each well. Following a 15 min incubation of enzyme with compounds at room temperature, 1ul mixture of b-H3K9 peptide substrate (final 500nM) and SAM cofactor (final 20uM) were added. Reactions were allowed to proceed at room temperature for 2 hours. Methylated b-H3K9 peptide product was detected with 0.5 ug/mL rabbit polyclonal anti-monomethyl histone H3K9 antibody (Abcam Inc., Cambridge, MA) and 20 ug/mL each streptavidin-coated donor and anti-rabbit IgG acceptor AlphaScreen beads. Antibody and beads were added in a 1ul dispense, for a final volume of 4ul, and plates were incubated, protected from the light, for 10 min at room temperature. Microplates were then read on an EnVision multilabel plate reader using the 1,536 plate HTS AlphaScreen aperture (excitation time 80 ms, measurement time 240 ms).
# Potency is the fitted concentration of half-maximal effect.
# Histone-lysine N-methyltransferase EHMT2 (Homo sapiens), sequence (Q96KQ7 913-1193 limits assumed): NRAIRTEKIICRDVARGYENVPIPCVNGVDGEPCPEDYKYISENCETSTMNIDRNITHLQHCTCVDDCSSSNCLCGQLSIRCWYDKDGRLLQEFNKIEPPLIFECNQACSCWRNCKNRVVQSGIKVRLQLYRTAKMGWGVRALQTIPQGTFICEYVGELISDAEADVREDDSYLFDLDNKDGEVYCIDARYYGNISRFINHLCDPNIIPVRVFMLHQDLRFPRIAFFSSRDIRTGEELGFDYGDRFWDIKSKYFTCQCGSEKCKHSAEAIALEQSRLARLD
SMILES,"activity, negative = inhibition",Potency
CC(C)Cn1c(CCC(=O)O)ccc1-c1cccs1,,17.8 µM (active)
CCOc1ccc(C2C(=O)N(C3CCCCC3)CC(=O)N2CCC2=CCCCC2)cc1OC (configuration not stated),,inactive
Cc1ccc(NNC(=O)c2c(F)cccc2Cl)cc1Cl,,inactive
COc1ccc(S(=O)(=O)c2c(Nc3ccc(C)cc3)sc(C(=O)c3ccc(C)cc3)c2N)cc1,,inactive
CCOc1ccc(S(=O)(=O)NCCSc2ccccc2)cc1,,inactive
COc1ccc(N2CCN(S(=O)(=O)CCNC(=O)C34CC5CC(CC(C5)C3)C4)CC2)cc1,,44.7 µM (active)
CC(=O)Nc1cccc(NC(=O)CSc2nccn2Cc2ccc3c(c2)OCO3)c1,,inactive
CCc1cnc2c(c1SCC(=O)c1ccccc1)c(=O)n(C)c(=O)n2C,,inactive
Cc1ccc(C)c(S(=O)(=O)N2CCN(CC(=O)Nc3ccc([N+](=O)[O-])cc3)CC2)c1,,inactive
O=C(CN1CCOC1=O)N1CCCC(Nc2ccc(F)c(F)c2)C1 (configuration not stated),,inactive
CN(C)CCn1c(=S)[nH]c2ccc(Cl)cc2c1=O,,50.1 µM (active)
CC(=O)Oc1ccc(N(C(C)=O)S(=O)(=O)c2ccc3ccccc3c2)cc1Br,-1.32% [at 102 µM],
N#Cc1ccc(C(c2nnnn2CCc2ccccc2)N2CCCCCC2)cc1 (configuration not stated),,inactive
CCOC(=O)N1CCN(C(=O)C(=O)Nc2sc3c(c2C#N)CC(C)(C)OC3)CC1,,12.6 µM (active)
Cc1nc2ccccc2c(-c2ccccc2)c1C(=O)c1ccccc1,,inactive
O=C(NNC(=O)c1cc(-c2ccccc2Cl)nc2ccccc12)c1csc(N2CCOCC2)n1,10% [at 2.33 µM],
O=C(CCCC(=O)N1CCN(c2cccc(Cl)c2)CC1)c1ccccc1,53.4% [at 102 µM],
Oc1ccccc1-c1nc2ccc(Cl)cn2c1Nc1ccc2c(c1)OCCO2,,inactive
COc1ccccc1-n1c(CNC(=O)c2ccccc2)nnc1SCC(=O)Nc1nnc(C)s1,-4.37% [at 102 µM],
CCN(CC)S(=O)(=O)c1ccc2c(c1)nc(CN(C)C(=O)Nc1ccc(Cl)cc1)n2C,1.45% [at 12.7 µM],
CCOc1ccccc1NC(=O)CCn1cnnn1,,inactive
Cc1n[nH]c(=O)n1-c1ccc(C(C)C)cc1,,inactive
Cc1ccc(C2CCN(C(=O)c3cnn(-c4ccccc4Cl)c3C3CCN(C(=O)OC(C)(C)C)CC3)C2)cc1 (configuration not stated),,inactive
COc1cccc(C(=O)OCC(=O)c2[nH]c(C)c(C(C)=O)c2C)c1,-42.2% [at 12.7 µM],

SMILES,"activity, negative = inhibition",Potency
O=C(CSc1cccc[n+]1[O-])NCCCc1ccccc1,,inactive
CCN1CCN(c2ccc(S(=O)(=O)N3CCCCC3)cc2NC(=O)Cc2c(Cl)cccc2Cl)CC1,,inactive
COc1ccccc1-c1sc2ccccc2c1-c1ccc(C(C)=O)cc1,,inactive
CC(C)c1ccc(C2CC(=O)N3CN(C4CCCCC4)CSC3=C2C#N)cc1 (configuration not stated),,2.24 µM (active)
Oc1ccc2ccccc2c1C=Nc1ccccc1,,2.51 µM (active)
C#CCOc1ccccc1/C=C1/C(=O)ON=C1C,,inactive
COc1cc(NC(=S)NCc2ccc(S(N)(=O)=O)cc2)cc(OC)c1,,17.8 µM (active)
COc1ccc(-c2[nH]ncc2CN(Cc2nccn2C)C(C)C)cc1F,-38.6% [at 102 µM],
Cc1cccc(NC(=O)C2CCN(S(=O)(=O)c3c(C)noc3/C=C/c3ccco3)CC2)c1,,inactive
CCn1c(=O)cc(OCC(=O)Nc2cc(Cl)c(OC)cc2OC)c2ccccc21,,inactive
CCOCCCNC(=O)C(NC(=O)CNC(=O)c1ccccc1)c1ccc(C)cc1 (configuration not stated),,inactive
CCCN(CCC)CCNC(=O)c1ccc2c(c1)NC(=O)C(CS(=O)(=O)Cc1cccc(Br)c1)N2 (configuration not stated),,25.1 µM (active)
CCCC(=O)Nc1ccc2oc(-c3ccc(O)c(Br)c3)nc2c1,,inactive
O=C(COc1ccc(Cl)cc1)Nc1ccc2c(c1)OCO2,,inactive
Cc1ccc(NC(=O)C2CC(c3ccc(F)cc3)=NO2)cc1 (configuration not stated),,inactive
Cc1ccccc1N1CC(C(=O)Nc2ccc3c(c2)OCO3)CC1=O (configuration not stated),9.33% [at 102 µM],
CCOC(=O)/C=C/C(=O)OCC(=O)NC(c1ccccc1)c1ccccc1,,inactive
COc1ccc(C)cc1NC(=O)COCc1cc(-c2cccs2)on1,,inactive
CCCc1cc(=O)[nH]c(SCC(=O)Nc2sc3c(c2C#N)CCCC3)n1,4.02% [at 102 µM],
CCn1cc(CCC(=O)NCc2ccc(F)cc2)c2ccccc21,,inactive
Cc1n[nH]c(=S)n1/N=C/c1ccc(Br)o1,,3.16 µM (active)
CCOC(=O)N/N=C/c1cn(Cc2ccccc2Cl)c2ccccc12,,inactive
Cc1cccn2c(=O)c3cc(C(=O)NC(C)c4ccccc4)c(=N)n(CCCO)c3nc12 (configuration not stated),,inactive
